Measured values reported in PubChem BioAssay AID1117319 (Southern Research Institute, 2015).
Screen size: about 260,000 compounds; about 1,500 (0.58%) were called active. Not shown: some 5% with an inconclusive outcome.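 Rule for the calls: active = inhibition above a set limit at one or more doses, reproduced on every date tested; inconclusive = results disagree between test dates, or hit never tested in dose response; inactive = the rest.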 These entries were drawn from the full list. Results with a measured potency or affinity are listed apart.

target: Virion infectivity factor (Human immunodeficiency virus type 1 group M subtype B (isolate BH10)) + Virion infectivity factor (Human immunodeficiency virus type 1 group M subtype B (isolate BRU/LAI)) + Virion infectivity factor (Human immunodeficiency virus type 1 group M subtype B (isolate PCV12)) + Virion infectivity factor (Human immunodeficiency virus type 1 group M subtype B (isolate HXB2)) + DNA dC->dU-editing enzyme APOBEC-3G (Homo sapiens) (UniProt P69720+P69721+P69722+P69723+Q9HC16); experiment: inhibitors of Vif binding to APOBEC3G peptide, primary screen, biochemical, TR-FRET, GST-Vif 1-94, biotin-A3G peptide, dose response retest (AID 1117319); conditions: hits give high values;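 note: Vif residues 1-94 fused to GST binding biotinylated APOBEC3G peptide 110-148; 0% = full assay without inhibitor and 100% = GST in place of GST-Vif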

inhibition, inactive:
COc1ccc(/C=C2\S/C(=N/S(=O)(=O)c3cccs3)NC2=O)cc1 7.65%
CCCNC(=O)CN1C(=O)NC(CCc2ccccc2)C1=O (stereo unspecified) -6.24%
NC(=O)c1cc(S(=O)(=O)NCCCc2ccccc2)cs1 3.6%
COc1ccc(Nc2nc(C)cc(=O)[nH]2)c(OC)c1 10.4%
COC(=O)C1=C(N)OC2=C(C(=O)CC(C)(C)C2)C1c1cccs1 (stereo unspecified) 12.5%
CCOC(=O)C1=C(N)OC2=C(C(=O)CCC2)C1c1cccs1 (stereo unspecified) 1.36%
COc1cc(/C=N/N=C(/C(=O)c2ccccc2)c2ccccc2)cc(OC)c1O 1.68%
Oc1ccccc1/C=N/Nc1ccccc1 3.4%
O=C(C(=NNc1ccccc1)c1ccccc1)c1ccccc1 -6.13%
Oc1ccccc1C=NNC(=S)NN=Cc1ccccc1O -0.1%
O=C1C=CC(=O)N1CCCCCCCCCCN1C(=O)C=CC1=O -0.57%
O=S(=O)(NC1CCCC1)c1ccc(F)cc1F 21.1%
COc1ccc(C(=O)NC(C)c2nnc(SCC(=O)Nc3nc(C)cs3)n2C)cc1 (stereo unspecified) 5.71%
COc1cc(NS(=O)(=O)c2ccc(NC(=O)/C=C/c3ccc([N+](=O)[O-])cc3)cc2)ncn1 7.89%
CN1C(=O)CSC1=Nc1cccc(C(=O)O)c1 -5.13%
CN1C(=O)/C(=C/c2ccco2)SC1=Nc1ccc(N2CCOCC2)cc1 25%
CCCCn1c(N)c(N(CCC(C)C)C(=O)CSc2nnc(C)s2)c(=O)[nH]c1=O 2.42%
COc1ccc(N2CCN(c3ccc(C(N)=O)cc3[N+](=O)[O-])CC2)cc1 -3.87%
CC(=O)c1ccc(N2CCN(c3ccc(C(N)=O)cc3[N+](=O)[O-])CC2)cc1 15.8%
O=C(OCc1ccco1)c1cccnc1 -2.16%
Cc1ccc(Cc2c(-c3ccccc3)nc3cc(C)ccn23)cc1 -4.74%
CCCC(=O)Nc1nnc(Sc2ccc(N(C)C)cc2)s1 2.88%
CCC(=O)Nc1nnc(Sc2ccc(N(C)C)cc2)s1 2.99%
COCCSc1nnc(NC(=O)COC)s1 -0.26%
O=C1c2cccnc2C(Nc2cccc(F)c2)N1Cc1ccco1 (stereo unspecified) -1.27%
O=C1c2cccnc2C(Nc2ccccc2Br)N1Cc1ccco1 (stereo unspecified) 9.8%
Cc1cc(C(=O)COC(=O)c2ccc[nH]c2=O)c(C)n1C1CC1 13%
NC(=S)NNC(=O)c1cc(C(F)(F)F)cc(C(F)(F)F)c1 1.55%
Cc1ccc2[nH]cc(S(=O)(=O)c3ccc(C(C)C)cc3)c(=O)c2c1 -10.1%
CN(Cc1ccno1)C(=O)CC1C(=O)NCCN1CC(c1ccccc1)c1ccccc1 (stereo unspecified) -5.42%
Cc1ccc(NCN2C(=O)C3C4C=CC(C4)C3C2=O)cc1 (stereo unspecified) 6.77%
O=C1C2C3C=CC(C3)C2C(=O)N1CNc1ccccc1 (stereo unspecified) 2.49%
Cc1ccc(NC(=O)CSc2nc(C)c(C)c(C)n2)c([N+](=O)[O-])c1 -0.85%
CCOC(=O)C1=C(C)N=C(/N=C/N(C)C)SC1c1ccccc1 (stereo unspecified) 18.8%
COc1ccccc1NC(=O)Cn1c(CCC(=O)O)ccc1-c1ccccc1 -8.03%
O=C(O)CCc1ccc(-c2ccccc2)n1CC(=O)O 6.57%
O=S(=O)(Nc1ccc2c(c1)OCCO2)c1ccc2oc3ccccc3c2c1 -4.26%
Cc1ccc(C(=O)Nn2c(O)c(C=C3N=c4ccccc4=N3)sc2=S)cc1 0.29%
O=C(CCNC(=O)N1CC(=O)Nc2ccccc21)NCc1ccccc1Cl 2.33%
COCCN1CC(C(=O)NCc2ncccc2C)CCC1=O (stereo unspecified) 0.7%
O=c1oc2ccc([N+](=O)[O-])cc2c(N2CCOCC2)c1[N+](=O)[O-] -2.71%
COC(=O)Cc1cc(=O)n(-c2ccccc2)[nH]1 20.8%
COc1ccc(-c2cc(=O)n(-c3nc4ccccc4[nH]3)[nH]2)cc1 10.5%
COCCSc1nc2c(c(=O)[nH]c(=O)n2C)n1CCC(C)C 2.86%
Cc1ccc(N(CCO)C(=S)Nc2ccccc2)cc1 1.36%
O=C(c1cc(-c2ccccc2)nn1-c1ccccc1)N1CCN(S(=O)(=O)c2ccc(F)cc2)CC1 -4.9%
CCOC(=O)c1c(C)oc2c1c(C=NCC1CCCO1)c(O)c1ccccc12 (stereo unspecified) 25.6%
CCOC(=O)c1c(C)oc2c1c(C=NCCO)c(O)c1ccccc12 14.7%
CNS(=O)(=O)c1cccc(C(=O)OCC(=O)c2ccc3[nH]c(=O)[nH]c3c2)c1 4.94%
COc1ccccc1NC(=S)NC(NC(C)=O)C(Cl)(Cl)Cl (stereo unspecified) -2.68%
O=C(CCC(=O)N1CCN(c2ccccc2F)CC1)c1ccc(F)cc1 0.58%
Cc1cccn2c(=O)nc(SCC(=O)N3CCCCC3)nc12 -0.7%
Cc1cc(=O)n2nc(-c3ccc(C(F)(F)F)cc3)sc2n1 0.75%
CCN(CC)S(=O)(=O)c1ccc(/C=C/C(=O)Nc2ccccc2N2CCOCC2)cc1 28.5%
CCOc1ccc(/C=C/C(=O)Nc2ccc(N3CCOCC3)cc2)cc1 3.96%
CCNC(=O)COC(=O)c1ccc(S(=O)(=O)N2CCCCCC2)cc1 -4.99%
CC(C)Cc1cc(C(=O)N2CCC(N3CCC(C(=O)N4CCOCC4)CC3)CC2)n[nH]1 12.3%
CCCCN(C)C(=O)c1nc2ccccn2c1CN1CCN(c2ccccn2)CC1 -11.9%
COCCn1nnnc1C(c1cc2cc(C)ccc2[nH]c1=O)N1CCc2ccccc21 (stereo unspecified) 17%
Cc1cc(NC(=O)CSc2nnc(Cc3cccn3C)n2CCc2ccccc2)no1 24.2%
CC1(C)Cc2cccc(OCC(=O)OCc3nnc(-c4ccccc4)o3)c2O1 -2.78%
